The values that follow come from the supplement of paper PMC10477191.

± gives the standard deviation of the averaged measurements.

The assay deals with Drosophila ezoana antennal basiconic sensillum ab5. Nature of the assay: odor-evoked OSN spike response (post minus pre-stimulus); higher = stronger neuronal excitation. Conditions: odor dilution: 10^-4. As to the method: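 Single sensillum recordings from antennal basiconic sensilla of D. ezoana. A 500 ms pulse of odorant (10^-4 in mineral oil or DMSO) was delivered; the response is the change in action potential frequency between the 1 s pre- and post-stimulus windows (spikes/s).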
With `CC(=O)c1ccccc1` [Acetophenone], the “odor-evoked OSN spike response” value is 77.7 ± 24 spikes/s. Under `CC(=O)OC/C=C(\C)CCC=C(C)C` [geranyl acetate] stands 112 ± 41 spikes/s; under `COc1cccc(OC)c1O` [Phenol, 2,6-dimethoxy- (powder)], 86.2 ± 29 spikes/s.
